# ChEMBL document CHEMBL3988442, “University of Dundee, Small-Polar-MMV Screening Library” (2021)
# About 950 (1.4%) of roughly 69,000 compounds showed an effect of 50% or more. The sample as a whole holds a higher share of strong results than the screen did.
# System: Mycobacterium tuberculosis
# Assay: Cornell M. t heat shock assay; also: in the data most compounds retested in dose-response had high values
# Type: functional, organism-based
# Design: dose or concentration left out as unconfirmed
row,Structure (SMILES),Percent Effect [%]
1,Cc1cccc(CN2CCC3(CCN(c4ncccn4)C3)C2=O)c1 (configuration not stated),-17.59
2,CCn1nc(CC(C)C)cc1C(=O)NCCCOC,92.73
3,O=C(O)C(F)(F)F.O=C(O)C(F)(F)F.O=C(O)C(F)(F)F.c1cncc(CN2CCCn3nnc(CN4CCCC4)c3C2)c1,-36.4
4,Cc1nc(CNCC2Cn3nncc3CO2)cs1.O=C(O)C(F)(F)F (configuration not stated),3.892
5,Cc1cnn(C2CN(Cc3noc(-c4ccccc4)n3)C2)c1,31.69
6,CCc1nnc2n1CCN(Cc1ncc(-c3ccc(F)cc3)o1)C2,-9.541
7,COc1ccc(F)c(CN2CCCC3(CCN(C4CCOCC4)C3)C2)c1 (configuration not stated),99.36
8,O=C(O)C(F)(F)F.c1cncc(-c2ccc3c(c2)C2(CC3)CCN(c3nncs3)CC2)c1,12.31
9,Cc1c(-c2cc(C(F)(F)F)nc(N3CCC(N)CC3)n2)cnn1C,-8.82
10,O=C(O)C(F)(F)F.O=C1[C@H]2CN(Cc3ccco3)C[C@H]2CN1c1ccsc1,26.88
11,COCCN1C(=O)[C@H]2CC[C@@H]1CN(C(=O)CCc1n[nH]c(C)c1C)C2,8.165
12,CC(NCCn1c(=O)oc2ccccc21)c1ccccn1 (configuration not stated),5.47
13,COCC(=O)N1CCN(Cn2nc(C)c(Br)c2C)CC1,-1.426
14,O=C(O)C(F)(F)F.O=C(O)C(F)(F)F.O=C1[C@H]2CN(Cc3ccccc3)C[C@H]2CN1CCN1CCCC1,1.586
15,Cn1cnc2c1CCN(CCCc1ccccc1)C2,8.155
16,c1cnnc(N2CCCC2CNc2nc3ccccc3o2)c1 (configuration not stated),-7.44
17,O=C(O)C(F)(F)F.O=C1NCCN(CC2CC2)C12CCN(Cc1ccccc1)CC2,-29.41
18,Cc1cnn(CC(C)NCc2nc(-c3ccsc3)oc2C)c1 (configuration not stated),59.87
19,CN(C)CCOCc1cncc2c1CCN(C1CCOCC1)C2.O=C(O)C(F)(F)F.O=C(O)C(F)(F)F.O=C(O)C(F)(F)F,38.62
20,Nc1nc(CN2CCCCC2Cn2cncn2)nc2ccccc12 (configuration not stated),-45.18
21,CC1N(C)C(=O)COC12CCN(Cc1nccs1)CC2.O=C(O)C(F)(F)F (configuration not stated),2.077
22,c1cncc(-c2nc3c(c(NCC4(c5ccncc5)CC4)n2)CCC3)c1,-38.69
23,Cc1ccc(C(=O)Nc2cn[nH]c2)cc1F,-0.1311
24,Cc1nc(CN2C(=O)C[C@H]3[C@H]2CCN3C2CCOC2)cs1.O=C(O)C(F)(F)F (some centres not stated),-20.37
25,COC[C@]12COC[C@H]1CN(Cc1cc(OC)cc(OC)c1)C2.O=C(O)C(F)(F)F,3.349

row,Structure (SMILES),Percent Effect [%]
1,Cc1ccc(C(=O)N2CCn3c(COCC4CC4)cnc3C2C)nc1.O=C(O)C(F)(F)F (configuration not stated),-9.703
2,CC(C)CCNc1nc(C(=O)NC2CC2)cs1,15.23
3,O=C(O)C(F)(F)F.O=C(c1ccco1)N1C[C@@H]2OCCN(c3ncccn3)[C@@H]2C1,-4.269
4,c1ccc(CN(Cc2cccc3cnccc23)CC2CCCO2)nc1 (configuration not stated),13.24
5,COCCN1CCC2(COCCN(Cc3ccc4c(c3)OCO4)C2)C1.O=C(O)C(F)(F)F.O=C(O)C(F)(F)F (configuration not stated),-9.9
6,CC(C)(C)c1nc(CN2CCc3onc(-c4cccc(F)c4)c3C2)no1,31.99
7,CN(C)c1ncc2c(c1C(=O)O)CCN(Cc1ccco1)C2.O=C(O)C(F)(F)F.O=C(O)C(F)(F)F,10.22
8,CCc1nc(C)cc(N2CCN(C(=O)[C@@H]3C[C@@H]4C=C[C@H]3C4)CC2)n1,-1.962
9,CC(C)n1ccnc1CN1CCCN(C(=O)CC2CCCO2)CC1 (configuration not stated),-7.243
10,Cc1cc(N2CCN(Cc3cn(C)nc3C)CC2)cc(C2CCCN2)n1.Cl (configuration not stated),-11.47
11,Cc1ccc(C(=O)N2CCc3ncnc(-c4cnn(C)c4)c3CC2)cn1.O=C(O)C(F)(F)F,-33.4
12,Cn1cc(-c2nc(CNCCn3cccn3)cs2)cn1,-4.068
13,O=C(c1ccoc1)N1CC[C@H]2C[C@@H](c3nnc(C4CC4)o3)O[C@@H]2C1,19.79
14,CCn1nc(C)c2nc(C)nc(NCCc3ccc(C)cc3)c21,69.41
15,Cc1csc(N(C)C(=O)C(c2c(F)cccc2Cl)N(C)C)n1 (configuration not stated),16.08
16,CN(CCC(O)c1ccccc1)Cc1ccccc1C#N (configuration not stated),79.67
17,Cc1cc(-c2cnc(NCc3cccnc3)nc2C(C)(C)C)on1,31.35
18,CCc1nc(CN2CCCN(Cc3noc(C4CC4)n3)CC2)cs1,67.89
19,CC(C)Cc1nc(-c2ccnc(N3CCNCC3)n2)no1.Cl.Cl,-11.54
20,CN(Cc1ccncc1)Cc1nccn1Cc1ccccc1,6.234
21,FC1(F)CCN(Cc2cccnc2)CC12CCN(c1ccccn1)C2.O=C(O)C(F)(F)F.O=C(O)C(F)(F)F.O=C(O)C(F)(F)F (configuration not stated),8.031
22,Cc1ccc(CN2C[C@@H](OCc3ccccn3)[C@H]3COC[C@H]32)o1.O=C(O)C(F)(F)F.O=C(O)C(F)(F)F,4.099
23,Cc1nc(NC(=O)CCc2c(C)nc3cc(O)nn3c2C)sc1C,27.32
24,O=C(c1c[nH]c2ccccc2c1=O)N1CCSCC1,105.4
25,Cc1cc(NC(=O)CN2C(=O)CC(C)(C)c3ccccc32)no1,6.008

row,Structure (SMILES),Percent Effect [%]
1,O=S(=O)(CCN1CCCC1Cn1cccn1)c1ccccc1 (configuration not stated),15.63
2,COc1ncc(-c2cc(NCCN(C)C)nc3[nH]ccc23)c(OC)n1,-24.47
3,Cc1nnc2n1CCN(Cc1ncc(-c3ccccc3)o1)C2,-5.111
4,CC(CN1CCOCC1)n1cncc1-c1ccc2c(c1)CCCN2C.Cl (configuration not stated),-23.4
5,Cc1[nH]/c(=N\C(=O)c2csc(NC3CCCC3)n2)sc1C,101.9
6,Cc1cccnc1CN1CCOC(Cc2cccc3ccccc23)C1 (configuration not stated),106.2
7,Cc1ccc(CN2CCn3cc(CN4CCN(C)CC4)nc3C2)cc1.O=C(O)C(F)(F)F.O=C(O)C(F)(F)F.O=C(O)C(F)(F)F,-4.711
8,COCCNc1nc2c(c(NCCc3cccs3)n1)CCNCC2,55.02
9,O=C(c1ccco1)N1CCC(n2nc(-c3ccco3)ccc2=O)CC1,18.57
10,COCC1CN(c2ncc(F)cn2)Cc2cnn(C)c21.O=C(O)C(F)(F)F.O=C(O)C(F)(F)F (configuration not stated),9.404
11,O=C(O)C(F)(F)F.O=C(O)C(F)(F)F.O=C(O)CN1CCC(F)(F)C2(CCN(c3ccccn3)C2)C1 (configuration not stated),-7.749
12,COc1ccc(C[C@H]2CN(Cc3ccoc3)CC[C@H]2OC)cc1.O=C(O)C(F)(F)F,23.61
13,O=C(O)C(F)(F)F.O=C(c1cccs1)N1C[C@@H]2OCCN(CC3CCCO3)[C@@H]2C1 (some centres not stated),-25.16
14,Cl.Cn1cc(C(=O)NCc2cncc3c2CCN(S(C)(=O)=O)C3)cn1,36.5
15,CC(C)(C)c1cc(CN2C[C@@H]3CC[C@H](C2)N(Cc2ccccn2)C3)n[nH]1,82.46
16,CCc1cnc(CN(C)C2CCN(CC(=O)Nc3nccs3)C2)o1 (configuration not stated),61.16
17,Cn1ncc2c1NC(=O)CC2c1ccccc1Cl (configuration not stated),-2.735
18,CC[C@H]1CN2CC[C@H]1C[C@@H]2CNCc1ccc(N(C)C)cc1,1.41
19,FC(F)(F)c1ccccc1CN1CCOC[C@H](Oc2cccnc2)C1,-28.03
20,Br.Cc1ccc(N(CC(=O)c2ccc(Br)cc2)C2=NCCCCC2)cc1,103.6
21,COc1ccccc1OCCC(=O)N1CCCCC1c1nccs1 (configuration not stated),-0.6566
22,O=C(C1CCC1)N1C[C@@H]2CN(Cc3ccncc3)C(=O)[C@@H]2C1.O=C(O)C(F)(F)F,6.384
23,Cc1nccn1CCCn1cncc1-c1ccc2c(c1)CCC(C)N2C.Cl (configuration not stated),8.681
24,COc1ccc(Cl)cc1CS(=O)(=O)Cc1nc(C2CC2)no1,45.18
25,O=C(O)C(=O)O.c1cc(CN2CCC(c3ccc4c(c3)OCO4)CC2)ccn1,-9.586

row,Structure (SMILES),Percent Effect [%]
1,COc1c(CNC(c2ccccc2)c2ccc(F)cc2)c(C)nn1C (configuration not stated),-7.995
2,Br.CCOc1ccc(N(CC(=O)c2ccccc2)C2=NCCCCC2)cc1,104.1
3,COc1cccc(-c2nc(CNCCc3cccnc3)cs2)c1,-0.6336
4,CN(C)[C@@H]1CN(C(=O)Cc2ccccc2)[C@@H]2CCCO[C@H]12.O=C(O)C(F)(F)F,-12.48
5,CC(=O)N1CCC[C@@H](NCc2c[nH]c3ccccc23)[C@@H]1c1ccc(C)s1.Cl,67.48
6,O=C(C1CC(F)(F)C1)N1C[C@@H]2CN(CC3CC3)CCO[C@@H]2C1.O=C(O)C(F)(F)F,-22.01
7,O=C(O)C(F)(F)F.O=C(c1cnccn1)N1CCC2(CC1)CCN(Cc1ccccn1)C2=O,-24.58
8,Cc1ccc(CN2CCC3(C2)C(=O)N(CC(C)C)c2ccccc23)s1 (configuration not stated),104.8
9,CC(C)c1nnc2n1CC(CNCc1ccncc1)CC2 (configuration not stated),107
10,CC1=C(C#N)C(=O)N(C)C(=O)/C1=C\C1=Cc2ccccc2OC1,-26.04
11,O=C(CN1CCCC1Cn1cncn1)Nc1cccnc1 (configuration not stated),62.16
12,Cc1ccc(C)c(-n2ncc(C(=O)N(C)CCc3ccccn3)c2N)c1,29.21
13,Cc1ccc(CN2CCC3(CC2)COCCN3S(C)(=O)=O)o1.O=C(O)C(F)(F)F,38.18
14,Cn1cc(CN2CCCC23CCN(Cc2nccn2C)CC3)cn1.O=C(O)C(F)(F)F.O=C(O)C(F)(F)F,-17.58
15,c1cc(-c2ccc3c(c2)CCC32CCNCC2)ccn1,-56.04
16,CC(C)=CCS(=O)(=O)Cc1nc(C(C)C)no1,58.075
17,CO[C@@H]1CCN(Cc2cccs2)[C@@H]2CN(Cc3ccncc3)C[C@@H]21.O=C(O)C(F)(F)F.O=C(O)C(F)(F)F.O=C(O)C(F)(F)F,42.16
18,CNc1cc(C)nc(NCc2cc(C)cc3c(C)c(C)[nH]c23)n1,35.24
19,Cc1cccc(CN2CCCC3(CCN(C4CCSCC4)C3)C2=O)c1 (configuration not stated),68.24
20,CCOCC1CN(Cc2ccoc2)Cc2nn(C)cc21.O=C(O)C(F)(F)F (configuration not stated),-18.76
21,CCn1ccc(-c2cc(C(=O)O)n3nc(C)c(Cl)c3n2)n1,6.637
22,CCc1nnc2n1CC(CNCC1CCCC1)CC2 (configuration not stated),-14.79
